PubChem BioAssay (NCATS)
Results filed as inconclusive are left out. Where a call stands in place of a potency, no number is given. Activity calls are given as the source filed them. The call rests on the fitted dose curve; in most records, active means well fitted inhibition curve with a large enough effect; inconclusive means small, poorly fitted or top-dose-only effect; inactive means flat fitted curve, though single readings scatter.

Molecular target: Calcium and integrin-binding protein 1 (Homo sapiens) (UniProt Q99828)
Experiment: Primary qHTS for Identification of Calcium Integrin Binding Protein 1 (CIB1) Competitor (AID 1508620); further: top concentration of the series differs between compounds
Conditions: CIB1-GST / FITC-alphaIIb peptide fluorescence polarization; series mostly up to 114 µM
Method in brief: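 Fluorescence polarization competition: GST-tagged CIB1 (1 uM final) preincubated with compound 15 min at room temperature, then FITC-labelled alphaIIb peptide (100 nM final) added. After 15 min at room temperature, polarization read at Ex 480/Em 540.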

Calcium and integrin-binding protein 1 (Homo sapiens), sequence (Q99828 whole entry, looked up): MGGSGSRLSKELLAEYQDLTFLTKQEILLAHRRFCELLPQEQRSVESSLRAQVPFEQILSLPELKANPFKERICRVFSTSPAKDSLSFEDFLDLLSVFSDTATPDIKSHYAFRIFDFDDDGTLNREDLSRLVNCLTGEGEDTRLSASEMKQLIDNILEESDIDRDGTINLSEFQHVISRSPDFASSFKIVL

SMILES	Potency
O=C(O)c1ccc(-n2cccc2/C=C2\SC(=O)N(Cc3ccccc3Cl)C2=O)cc1	inactive
CC(=O)Nc1sc2c(c1-c1ccc(N3CCN(C(C)=O)CC3)nc1)CCNC2	inactive
N#Cc1ccc(-c2ccc(CNc3ccc(N4CCC(C(F)(F)F)CC4)cc3)o2)cc1	inactive
CC(=O)Nc1sc2c(c1-c1ccccc1)CCN(C(=O)OC(C)(C)C)C2	inactive
Cc1ccc(-c2ccc(=O)n(CC(=O)NCCc3cnc[nH]3)n2)cc1	inactive
Cc1ccsc1CN(C)c1ncnc2ccc(-c3ccc4c(c3)OCO4)cc12	inactive
Cc1cccc(C[C@H](C(=O)O)N2C(=O)c3ccc(C(=O)O)cc3C2=O)c1	inactive
CC(C)(C)OC(=O)N1CCN(c2ccc(NCc3ccc(-c4ccc(C#N)cc4)o3)cn2)CC1	inactive
Cc1ccc(OCCn2c(CCNC(=O)CCc3ccccc3Br)nc3ccccc32)cc1	inactive
Cc1cc(C)c(S(=O)(=O)Nc2cccc3cccnc23)c(C)c1	inactive
O=C(Nc1ccc2sccc2c1)Nc1nnc(-c2cccnc2)s1	inactive
O=[N+]([O-])c1cccc(CSc2nc3ncc(Br)cc3[nH]2)c1	inactive
O=C1CCc2cc(S(=O)(=O)Nc3ccccc3Cl)ccc2N1	inactive
CC1(C)CCC(C)(C)c2cc([S+](=O)([O-])N3CCN([S+](=O)([O-])c4c(F)cccc4F)CC3)ccc21	inactive
Nc1cc(-c2nc(Nc3ccc(F)c(F)c3)c3ccccc3n2)ccn1	inactive
COc1cccc(OC)c1C1=Nn2c(nnc2-c2ccccc2C)SC1	inactive
